# High-throughput results as filed in PubChem BioAssay.
# NRP1-CendR mod = modulators of CendR peptide binding to human neuropilin-1; O14786; FAM-RPARPAR peptide binding to NRP-1, fluorescence polarization; 360,000 tested, 0.85% active; inhibition, % at 25 µM; AID 602438;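 active = inhibition or corrected inhibition above about 18%, plus a signal ratio from 0.5 to 1.5, limit read from the data, passing the limit was not always enough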
# CFTR F508del cor = correctors of CFTR F508del function in bronchial epithelial cells. 350,000 tested, 0.36% active. CFBE cells, YFP halide quenching; stimulated with forskolin plus potentiator P3; % fluorescence drop versus neutral controls. activity (quench increase), % at 7.58 µM;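 active = mean added fluorescence quench of at least 8% versus neutral control, with both replicates also reaching 8%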;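 also: cells transiently co-express mutant CFTR-F508del with the halide-sensitive YFP; corrector assay measuring rescue of mutant channel to the surface after 24 h compound exposure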
# MPTP inh = blocks calcium-induced mitochondrial swelling. isolated mouse mitochondria, Ca2+ swelling absorbance, 30 min. inhibition, % at 10 µM. 360,000 tested, 1.4% active. AID 602449;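 active = inhibition of 50% or more, scaled per plate between neutral and stimulator controls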;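 also: 0% = DMSO wells given calcium and 100% = 1 mM EGTA wells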
# SKN-1 inh = blocks SKN-1 activity in C. elegans; C. elegans VP596 Pgst-4::GFP/RFP ratio, acrylamide-induced, 24 h; 360,000 tested, 0.49% active; inhibition, % at 21.8 µM;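 active = interference check ratio from 0.5 to 1.5 plus GFP to RFP signal ratio inhibition reaching or exceeding a fixed threshold, cut at about 30% in these data, passing the limit was not always enough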
# ATG4B inh = blocks human ATG4B protease cleavage of LC3 substrate | ATG4B cleavage of LC3-PLA2, NBD-HPC fluorescence, 1 h | 340,000 tested, 0.51% active | inhibition, % at 8.33 µM; in the data active = inhibition above about 40%
# ATG4B conf = confirmation of human ATG4B inhibitors; inhibition, % at 8.33 µM; shares compounds with ATG4B inh; 320 tested, 92% active; ATG4B protease fluorescent substrate cleavage assay; in the data active = inhibition above about 39%
# PLA2 counter = inhibits human PLA2, flagging false ATG4B inhibitors; shares compounds with ATG4B inh; purified PLA2, NBD-C6-HPC fluorescence, 45 min; inhibition, % at 8.33 µM; 1,600 tested, 66% active; in the data active = inhibition above about 50%
# Target sequence (P04054 whole entry, looked up): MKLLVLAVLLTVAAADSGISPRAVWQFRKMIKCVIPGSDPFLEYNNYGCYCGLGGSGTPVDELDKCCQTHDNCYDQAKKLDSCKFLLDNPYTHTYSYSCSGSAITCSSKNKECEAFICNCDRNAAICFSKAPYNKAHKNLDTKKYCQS
# Rh123 counter = membrane potential counter-screen of mitochondrial pore inhibitors; shares compounds with MPTP inh; inhibition, % at 10 µM; 5,000 tested, 78% active; isolated mitochondria, Rhodamine 123 fluorescence; in the data active = inhibition above about 22%;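 also: 0% = DMSO vehicle and 100% = positive control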
# MPTP abs DR = MPTP inhibition, dose response swelling confirmation; isolated mitochondria swelling, absorbance; IC50, µM; 780 tested, 58% active; shares compounds with MPTP inh; AID 651561; in the data active = IC50 below about 20 µM
# MPTP cs DR = MPTP inhibitor counter-screen activity, dose response; isolated mitochondria counterscreen, fluorescence read-out; shares compounds with MPTP inh; IC50, µM; 780 tested, 49% active; in the data active = IC50 below about 80 µM
# * marks the source's active call; other numbers are inactive results; i = inactive; . = not tested or not shown; ! = not active in a repeat. This is a sample that favours compounds with a hit; in the whole collection about 2.7% have one here.
SMILES,NRP1-CendR mod,CFTR F508del cor,MPTP inh,SKN-1 inh,ATG4B inh,PLA2 counter,Rh123 counter,others
CN1C(=O)/C(=C\c2ccc(N3CCCCCC3)cc2)C(=O)NC1=S,-53.6,1.3,71.4*,31.5,-4.9,.,-10.0,MPTP abs DR=i;MPTP cs DR=57.3*
CCCN1[C@@H]2c3ccc(-c4ccc(F)cc4)c(=O)n3C[C@H]1[C@H](CO)[C@H]2C(=O)OC,.,1.5,.,.,.,.,.,
Cc1ccccc1S(=O)(=O)N1[C@@H]2c3ccc(-c4cccnc4)c(=O)n3C[C@H]1[C@H](CO)[C@H]2C(=O)O,.,-2.7,.,.,.,.,.,
Clc1ccc(C(c2ccc(Cl)cc2)n2cc[n+](CC(OCc3ccc(Cl)cc3Cl)c3ccc(Cl)cc3Cl)c2)cc1 (stereo not given),4.7,2.3,34.5,1.8,45.0*,90.3*,.,
Oc1ccc(C2NCc3ccccc3-n3cccc32)cc1Cl (stereo not given),-2.5,-0.9,83.9*!,5.4,-1.7,.,-14.8,MPTP abs DR=i;MPTP cs DR=>80
CCOC(=O)[C@@H]1[C@@H]2NC(=S)N(C)[C@@]1(C)Oc1ccccc12,.,1.2,.,.,.,.,.,
O=C(O)[C@H]1[C@H](CO)[C@H]2Cn3c(ccc(-c4ccccc4)c3=O)[C@@H]1N2C(=O)C1CCCCC1,.,-1.5,.,.,.,.,.,
COC(=O)[C@H]1[C@H](CO)[C@H]2Cn3c(ccc(-c4ccccc4F)c3=O)[C@@H]1N2Cc1ccncc1,.,-1.7,.,.,.,.,.,
Cc1ccc(C[n+]2c(-c3ccc(C)cc3)cc(-c3ccc(C)cc3)cc2-c2ccc(C)cc2)cc1,7.4,.,92.7*,-7.9,-6.4,.,115.9*,
FC(F)(F)c1cccc(C2NCc3ccccc3-n3cccc32)c1 (stereo not given),2.6,0.4,1.9,-3.4,7.3,.,.,
Oc1c(Br)c(Br)c(Br)c(Br)c1Br,-51.2,.,66.8*,15.4,60.2*,62.2*,86.7*,
CNc1ccc2oc(C[C@H]3O[C@@]4(CC[C@H]3C)O[C@H]([C@H](C)C(=O)c3ccc[nH]3)[C@H](C)C[C@H]4C)nc2c1C(=O)O,-17.3,2.7,95.8*,4.9,-4.8,.,-22.8,
CCCCn1c(O)c(/C(CC)=N/N2CCCCC2c2cccnc2)c(=O)[nH]c1=S (stereo not given),-29.9,.,-0.2,1.1,12.5,.,.,
C/C(=N\N1CCCCC1c1cccnc1)c1c(O)n(C2CCCCC2)c(=S)[nH]c1=O (stereo not given),-102.0,.,-3.8,12.7,43.4*,36.6,.,
Cc1[nH]c2c(C(F)(F)F)cccc2c1CCN,-10.2,.,72.9*,-0.6,2.1,.,-7.1,MPTP abs DR=i;MPTP cs DR=>80
O=c1c2ccccc2nc(/C=C/c2ccccc2F)n1-c1ccccc1O,-4.1,3.8,1.0,4.6,61.6*,70.3*,.,
Cc1nc2c(=O)n(C)c(=O)nc-2n(C)n1,17.5,.,-5.7,-16.1,82.5*,-8.6,.,ATG4B conf=25.3
COC(=O)[C@H]1[C@H](CO)[C@H]2Cn3c(ccc(-c4ccccc4)c3=O)[C@@H]1N2CC1CC1,.,2.7,.,.,.,.,.,
Cc1ccc(-c2cc(-c3ccc(C)cc3)[n+](-c3ccc(C(=O)O)cc3)c(-c3ccc(C)cc3)c2)cc1,10.8,-1.3,-0.4,2.3,0.9,.,.,
COc1ccc(-n2c(/C=C/c3ccc(O)c(O)c3)nc3ccccc3c2=O)cc1,-92.3,3.0,4.8,13.9,49.4*,51.6*,.,
O=C(O)[C@H]1[C@H](CO)[C@H]2Cn3c(ccc(-c4ccc(F)cc4)c3=O)[C@@H]1N2CC1CCCC1,.,-2.8,.,.,.,.,.,
Oc1c(Cl)cccc1Cc1cc(Cl)cc(Cl)c1O,1.3,-0.2,80.9*,6.2,10.6,.,64.4*,
COc1cc(/C=C/c2nc3ccccc3c(=O)n2-c2ccc(O)cc2)ccc1O,-63.9,-1.2,2.3,-3.0,-24.9,.,.,
NC(N)=N/N=C/c1ccc(N(c2ccccc2)c2ccccc2)cc1,25.0*,-2.3,1.0,-6.5,53.2*,65.5*,.,
